# Rows were chosen to be rich in hits. Some 19% of all compounds tested hit in one or more screens of this group.
# TDP1 cell CPT – qHTS for Inhibitors of human tyrosyl-DNA phosphodiesterase 1 (TDP1): qHTS in cells in presence of CPT; chicken DT40 Tdp1-/-;hTDP1 cells + 20 nM CPT, ATP luminescence, 48 h; Potency, µM (titrated, usually from 46.2 µM), actives largely listed as inhibitors; 12% of 420,000 active; AID 686979, 2013; also: nearly all actives have a fitted effect of over 55% in size
#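 Chicken DT40 Tdp1-/- cells complemented with human TDP1, 400 cells/well, exposed to compounds plus 20 nM camptothecin for at least 48 h at 37 C; viability read as ATP content by CellTiter-Glo luminescence.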
# DT40 TDP1 no CPT – qHTS for Inhibitors of human tyrosyl-DNA phosphodiesterase 1 (TDP1): qHTS in cells in absence of CPT | DT40 Tdp1-/- hTDP1 cells, no CPT, ATP luminescence, 48 h | Potency, µM (highest dose often 46.2 µM), most hits filed as inhibitors | 15% of 420,000 active | AID 686978, 2013; also: nearly all actives have a fitted effect of over 55% in size
#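 A cellular qHTS used chicken DT40 cells lacking endogenous Tdp1 but carrying stably transfected human TDP1. Compounds were applied without camptothecin, and cell growth kinetics were judged by ATP-dependent luminescence after ≥48 hr.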
# HT1080NT lethal – qHTS for induction of synthetic lethality in tumor cells producing 2HG: qHTS for the HT-1080-NT fibrosarcoma cell line | HT-1080-NT fibrosarcoma viability, CellTiter-Glo ATP luminescence, 48 h | Potency, µM (highest dose often 46.1 µM), hits mostly cytotoxic | 1.6% of 360,000 active;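 also: NT is the 2HG producing partner of a matched IDH1 knockdown line; nearly all actives have a fitted effect of over 55% in size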
#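 Viability by CellTiter-Glo luminescence after 48 h compound exposure at 37C of HT-1080-NT cells (750/well, RPMI, 5% FBS). % activity scaled between DMSO wells and medium-only wells, then curve-fitted and categorized by curve class.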
# HT1080 IDH1KD tx – qHTS for induction of synthetic lethality in tumor cells producing 2HG: qHTS for the HT-1080-IDH1KD cell line. HT-1080 IDH1 knockdown viability, ATP luminescence, 48 h. Potency, µM (series often up to 46.1 µM), actives largely listed as cytotoxic. 2% of 360,000 active. AID 686971, 2013
#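 % activity derives from luminescence (CellTiter-Glo), normalised to DMSO and no-cell wells. HT-1080-IDH1KD cells, 750/well, had 48 h compound exposure at 37 °C.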
# IL-1B inflam inh – qHTS for Inhibitors of Inflammasome Signaling: IL-1-beta AlphaLISA Primary Screen | THP-1 LPS/ATP IL-1B secretion, AlphaLISA, 16 h; hits give low values | activity change, % at 57.5 µM | 4.7% of 360,000 active; in the data active = activity change below about -50%; inconclusive = mostly about -30% to -49%
#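 Secreted IL-1B measured by AlphaLISA bead assay after 16 h compound exposure of THP-1 cells; compounds (final up to 57.5 uM) added 1 h before LPS (250 ng/mL) and ATP (1.25 mM) stimulation; lower signal means less secretion.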
# uPA surface inh – qHTS for Inhibitors of Cell Surface uPA Generation; 0.31% of 330,000 active; AID 540303, 2011; Potency, µM (top dose mostly 38.3 µM), actives largely listed as inhibitors; cell surface uPA generation assay, qHTS; active = well fitted inhibition curve with a large enough effect; inconclusive = small, poorly fitted or top-dose-only effect; inactive = no such curve, though single readings can be large or run the other way; tested in mouse RAW 264.7 cells; also: nearly all actives have a fitted effect of over 55% in size
# Hits are given with their value; n = inactive; u = inconclusive; x = no result shown. Unless noted, calls follow the shape of the dose curve; as a rule, active = well fitted curve in the direction sought with a large enough effect; inconclusive = small, poorly fitted or top-dose-only effect, or another doubt; inactive = no such curve, though single readings can be large; an effect the other way counts as inactive or inconclusive.
SMILES,TDP1 cell CPT,DT40 TDP1 no CPT,HT1080NT lethal,HT1080 IDH1KD tx,IL-1B inflam inh,uPA surface inh
COc1ccccc1N1C(=O)c2cccc3c(Cl)ccc(c23)C1=O,u,13µM,n,n,n,n
CS(=O)(=O)N(CC(=O)NCCSCc1ccccc1)c1cc(C(F)(F)F)ccc1Cl,21µM,15µM,x,x,x,x
CCOC(=O)c1[nH]c(C=O)c(C(=O)OCC)c1C,0.65µM,0.65µM,1.6µM,3.7µM,n,n
Cc1c(C(=O)NCc2ccc(Cl)c(Cl)c2)sc(=O)n1Cc1ccc(C(=O)N(C)C)cc1,15µM,10µM,n,n,u,x
CCN(C(=O)CSc1nc(-c2ccccc2)no1)c1ccccc1,n,u,x,x,x,x
CC(C)(C)CC(C)(C)Nc1c(-c2ccc(O)cc2)nc2cnccn12,18µM,26µM,u,u,n,x
CCc1nnc(SCC(=O)Nc2ccc(N3CCOCC3)cc2)n1C,n,n,n,n,n,n
O=C(Nc1cccc(S(=O)(=O)NC2=NCCC2)c1)c1ccccc1,n,u,n,n,n,n
O=C(Nc1ccc(N2CCOCC2)c(S(=O)(=O)Nc2ccccc2Cl)c1)c1ccc(=O)[nH]n1,u,16µM,n,n,n,n
COc1ccc(N2CCN(C(CNC(=O)C(=O)NCCCN(C)C)c3cccnc3)CC2)cc1 (configuration not stated),n,n,x,x,x,x
COc1cc(/C=N/NC(=O)c2cc(C)oc2C)ccc1O,n,n,n,n,n,n
CC1(C(=O)NS(=O)(=O)c2ccc3c(c2)CCO3)CCN1C(=O)C1(c2ccc(Cl)cc2)CCC1 (configuration not stated),u,n,n,n,n,x
COc1ccccc1Cn1cnc2cccnc21,n,n,n,n,n,n
Cc1c([N+](=O)[O-])cc(C(=O)Nc2ccc(Cc3ccncc3)cc2)cc1[N+](=O)[O-],n,n,n,n,u,n
O=C1c2ccccc2C(c2nnnn2Cc2ccccc2)N1Cc1ccc2c(c1)OCO2 (configuration not stated),n,n,n,n,n,x
Cc1ccc(-c2cc(C(=O)N/N=C/c3c(C)nn(C)c3C)c3ccccc3n2)c(C)c1,u,u,n,n,n,n
COc1ccc(S(=O)(=O)n2cnc3ccccc32)cc1,n,n,n,n,n,n
CC1(C(=O)N2CCC(CO)(Cc3cccc(C(F)(F)F)c3)CC2)CC1,u,u,n,n,n,u
Cc1noc(C)c1COc1cccc(C(=O)Nc2ccc(Br)cc2F)c1,8.2µM,6.5µM,u,u,n,n
CC(C)CNc1nc2c(c(=O)n(C)c(=O)n2C)n1Cc1cccc(Br)c1,21µM,23µM,n,n,n,n
CCc1ccccc1NC(=O)Nc1cc(C(=O)NCc2cccc(F)c2)ccc1N1CCCC1,3.3µM,2.6µM,x,x,x,x
Cc1ccc(Cl)cc1NC(=O)CCN1C(=O)C2C3CCC(C3)C2C1=O (configuration not stated),n,n,n,n,n,n
O=[N+]([O-])c1ccccc1Nc1ccccc1[N+](=O)[O-],n,n,n,n,n,n
C/C(=N\NC(=S)NC1CCCCC1)c1cccc(Br)c1,u,16.4µM,n,n,n,n
COc1ccc(OCc2cc(-c3ccc(Cl)cc3)no2)cc1,n,n,u,n,n,n
SMILES,TDP1 cell CPT,DT40 TDP1 no CPT,HT1080NT lethal,HT1080 IDH1KD tx,IL-1B inflam inh,uPA surface inh
Cc1c(OCC(=O)NC2CC(C)(C)NC(C)(C)C2)ccc2c1oc(=O)c1ccccc12,u,12µM,n,n,u,n
O=C(NCCc1ccccc1)c1ccc(Cn2c(SCc3ccccc3F)nc3cccnc32)cc1,16µM,18µM,x,x,x,x
COc1ccc2c(c1)[C@@H]1[C@H](CO2)[C@H](c2ccccc2)[C@]2(C)C(=O)Nc3ccc(C)cc3C(=O)N12,18.4µM,u,n,n,n,n
CCN(c1ccccc1)S(=O)(=O)c1ccc(Cl)nc1,n,u,n,n,n,n
COc1ccccc1CN(C)C(=O)COC(=O)c1cc(C)oc1C,n,u,n,n,n,n
CC(=O)c1cccc(NC(=O)c2ccccc2OCc2ccc(F)cc2)c1,n,n,n,n,n,n
COc1cc(/C=N\NC(=O)CN2CCOCC2)ccc1OCC(=O)Nc1ccc(C)c(C)c1,u,u,n,n,n,n
CCc1ccc(OCCCC(=O)Nc2ccc(S(N)(=O)=O)cc2)cc1,n,n,n,n,u,n
CN(C)Cc1ccccc1COc1ccccc1,n,n,n,n,n,n
C=CCN(Cc1ccc(OC)c(OC)c1)C(=O)c1cc2cc(F)ccc2[nH]1,13µM,u,u,u,n,n
NC(=S)N/N=C/c1ccccc1[N+](=O)[O-],n,n,n,n,n,n
COC(=O)c1ccc(C)c(NC(=O)Cc2coc3cc(OC)ccc23)c1,n,u,n,n,n,n
Cn1nnc2c(N3CCN(c4cccc(Cl)c4)CC3)ncnc21,u,4.11µM,x,x,x,x
COc1cc(/C=N/NC(=O)C(=O)/C=C2\NC(C)(C)Cc3ccccc32)ccc1O,u,u,u,u,-53,n
Cc1ccc(C(C(=O)NCC2CCCO2)N(C(=O)c2snc(C(N)=O)c2N)c2ccc3c(c2)OCCO3)cc1 (configuration not stated),23.1µM,n,n,n,n,n
CN(C)C(CNC(=O)c1cc(S(=O)(=O)N2CCOCC2)ccc1F)c1cccs1 (configuration not stated),n,n,n,n,n,n
Cc1ccc(N2CCN(S(=O)(=O)c3cc(Br)cc4c3N(C(=O)C3CC3)CC4)CC2C)cc1 (configuration not stated),13µM,16µM,x,x,x,x
C=CCc1cc(C=O)cc(OC)c1OCc1ccc(Cl)cc1,u,18µM,n,n,n,n
Cn1c(=O)cc(SCC(=O)NCc2ccc(F)cc2)c2ccccc21,u,12µM,n,u,n,n
Cc1oc(-c2ccc(C(=O)NCc3ccc(F)cc3)cc2)nc1CS(=O)c1ccccc1 (configuration not stated),u,21µM,x,x,x,x
COc1ccc(CN2c3c(Br)cccc3C(=O)CS2(=O)=O)cc1,u,u,23.1µM,u,n,n

# From PubChem BioAssay
